Sm TGR block = blocks Schistosoma mansoni thioredoxin glutathione reductase; Q962Y6; purified TGR, DTNB reduction, TNB absorbance 405 nm; Potency, µM (titrated, usually from 114 µM), without a hit: at the highest dose activity change, negative = inhibition, most hits filed as inhibitors; hit rate 3% among 360,000; AID 485364; further: potency means the concentration at half of the fitted maximal effect; nearly all actives have a fitted effect of over 60% in size
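First, TGR (20 nM dispensed) and NADPH were mixed with compound. Second, a 15 min room-temperature incubation followed. Third, further NADPH and then DTNB were added to start the reaction. Finally, TNB absorbance was monitored kinetically.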
Pf growth 96h = P. falciparum growth inhibition at 96 hour, primary screen for plastid delayed-death inhibitors; P. falciparum luciferase reporter growth, 96 h; Potency, µM (series often up to 28.7 µM), for the others: at the highest dose activity change, negative = inhibition, hits mostly inhibitors; hit rate 6.9% among 320,000; further: potency means the concentration at half of the fitted maximal effect
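Two parasite generations (96 h, 37 C, 5% CO2) of compound exposure in infected erythrocytes (0.05% parasitemia, 2% hematocrit). Luciferase-reporter P. falciparum; decreased luminescence indicates inhibited growth, aimed at apicoplast-acting delayed death.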
FBPA Giardia inh = inhibitors of Giardia lamblia fructose-1,6-bisphosphate aldolase; A8B2U2; purified Giardia FBPA; Potency, µM (titrated, usually from 59.6 µM), inactives show at the highest dose activity, negative = inhibition, most hits filed as inhibitors; hit rate 0.71% among 290,000; further: potency means the concentration at half of the fitted maximal effect; nearly all actives have a fitted effect of over 55% in size
Target sequence (A8B2U2 whole entry, looked up): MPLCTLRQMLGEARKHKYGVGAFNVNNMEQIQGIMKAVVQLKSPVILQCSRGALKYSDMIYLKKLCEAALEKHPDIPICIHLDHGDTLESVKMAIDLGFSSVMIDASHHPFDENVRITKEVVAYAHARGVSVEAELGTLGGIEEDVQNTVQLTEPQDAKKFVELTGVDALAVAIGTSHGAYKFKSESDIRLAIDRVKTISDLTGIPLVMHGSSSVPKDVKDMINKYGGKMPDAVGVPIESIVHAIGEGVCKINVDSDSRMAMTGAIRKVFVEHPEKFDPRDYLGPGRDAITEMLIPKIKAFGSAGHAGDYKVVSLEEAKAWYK
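40 nM FBPA preincubated 10 min at RT with compound (up to 57.5 uM final), then substrate plus GAPDH/TPI/NAD/arsenate coupling and diaphorase/resazurin added. Fluorescence read after 20 min at RT, 525/598 nm.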
Pf growth 48h = P. falciparum growth inhibition at 48 hours (one generation); Potency, µM (top dose mostly 28.7 µM), inactives show top-dose activity change, negative = inhibition, hits mostly inhibitors; P. falciparum luciferase growth in erythrocytes, 48 h; hit rate 5.9% among 310,000; AID 504832; further: potency means the concentration at half of the fitted maximal effect
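Read-out is firefly luciferase luminescence from an integrated reporter in P. falciparum, so falling signal marks reduced parasite growth. Infected erythrocytes were at 2% hematocrit and 0.1% parasitemia (final) in Albumax-supplemented RPMI 1640.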
HCMV inh = blocks human cytomegalovirus replication; HFF cells, HCMV-luciferase reporter, 72 h; hits give low values; activity change, negative = inhibition, % at 57.5 µM; hit rate 4.5% among 410,000; in the data active means activity change below about -60%; inconclusive means no clear call, values can overlap the other calls; inactive means above about -39%
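After 16 h attachment at 37C, HFF cells received test compound and HCMV-luciferase (1 PFU/cell); reporter luminescence read 72 h later, data normalized against buffer-only and known inhibitor Salinomycin.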
The depositor's hits bear a star; i = inactive; ? = inconclusive; / = no result shown; ! = a repeat was not active; [ ] = dose if it differs, or a comment. Compounds with a hit are over-represented: about 14% of the library has one in this group of screens. Unless noted, the call rests on the fitted dose curve; in most records, active means well fitted curve in the direction sought with a large enough effect; inconclusive means small, poorly fitted or top-dose-only effect, or another doubt; inactive means no such curve, though single readings can be large; an effect the other way counts as inactive or inconclusive. On the % scale 0 is the no-effect control and ±100 the full control effect.

SMILES	Sm TGR block	Pf growth 96h	FBPA Giardia inh	Pf growth 48h	HCMV inh
CCN(CC)S(=O)(=O)c1ccc(N2CCN(CCOc3ccc(OC)cc3)CC2)nc1	4%	?	-1%	?	-77*
N[C@H](CO)Cc1cnc[nH]1	/	/	1%	/	/
COc1ccc(-c2nnc(NC(=O)c3ccc(S(=O)(=O)N4CCCc5ccccc54)cc3)o2)cc1	7%	?	28%	12µM*	/
CCOC(=O)c1ccc(N=C2SC(C(=O)NC)CC(=O)N2Cc2ccc(F)cc2)cc1 (stereo not drawn)	0%	1.7µM*	3%	-25%	-36
Clc1ccc(Nc2nnc(Cc3ccncc3)c3ccccc23)cc1	/	6.7µM*	/	13µM*	3
Nc1cc2ccccc2cc1NS(=O)(=O)N1CCCCC1	/	/	/	/	4
CN1CCN(c2ccccc2NC(=O)c2ccc(Br)o2)CC1	-1%	/	6%	10%	-22
CCCc1cc(=O)oc2cc(C)cc(OC(C)C(=O)NCCN3CCOCC3)c12 (stereo not drawn)	-20%	9.3µM*	/	10µM*	-4
O=C(Nn1cnnc1)c1ccccc1Cl	8%	8.3µM*	-6%	3%	27
O=C(NC(=S)Nc1nc(-c2cccc([N+](=O)[O-])c2)cs1)c1cc(Cl)ccc1Cl	-14%	35%	-27%	?	2
CN(C)c1ccc(C=C2C(=O)NC(=S)NC2=O)cc1	/	/	/	/	22
CC1=CC(=C(c2ccc(N)cc2)c2ccc(N)cc2)C=CC1=N	/	1.1µM*	/	2.4µM*	/
COCC(=O)Nc1ccc(N2CCCC2)c(S(=O)(=O)Nc2ccccc2OC)c1	5%	5.2µM*	/	2.6µM*	0
CCCN(CCC)CCCNC(=O)Cn1cnc2onc(-c3ccc(F)cc3)c2c1=O	1%	/	/	/	-26
COc1ccc(NC(=O)CNC(=O)c2ccco2)cc1	9%	?	2%	41%	79
Cn1c(CCN2CCN(c3ccccn3)CC2)nc2cc(NS(=O)(=O)c3ccc(Cl)cc3)ccc21	-5%	10µM*	0%	9.3µM*	0
Cc1cc(C(=O)O)cc(S(=O)(=O)Nc2ccccc2C(=O)NC2CC2)c1C	2%	69%	/	18%	-8
COc1cccc(NC(=O)N2CCC(CN3CCOCC3)CC2)c1	-1%	/	/	/	5
Cc1ccnc(NC(=O)c2cccc(S(=O)(=O)N3CCN(c4ccccc4)CC3)c2)c1	-2%	-70%	/	17%	25
Cc1ccc(CN=c2c([N+](=O)[O-])nn(-c3ccc4c(c3)OCCO4)n2O)cc1	-3%	?	-9%	94%	47
O=C(/C=C/[C@H]1O[C@@H](n2ccc(=O)[nH]c2=O)[C@H](O)[C@@H]1O)N[C@@H](Cc1ccccc1)C(=O)O	/	/	/	/	23
CCOc1ccccc1CN1CCC(n2nccc2NC(=O)C2CCCC2)CC1	5%	-11%	/	12µM*	13
O=C(NCc1ccc(N2CCCC2=O)cc1)c1cc(COc2c(F)cccc2F)on1	-3%	?	/	-15%	41
COc1cc(C(=O)NN=Cc2ccc(N(C)C)cc2)cc(OC)c1OC	/	/	/	/	-66*
CSc1ccccc1NC(=O)CN1CCN(S(=O)(=O)c2ccccc2[N+](=O)[O-])CC1	-21%	9.3µM*	/	9.3µM*	-13
SMILES	Sm TGR block	Pf growth 96h	FBPA Giardia inh	Pf growth 48h	HCMV inh
Cc1cc(N2CCOCC2)n2cc(-c3ccccc3)nc2n1	-3%	?	0%	343%	32
CCOC(=O)c1sc(NC(=O)CN2C(=O)NC3(CC(C)CC(C)(C)C3)C2=O)c(C(=O)OCC)c1C (stereo not drawn)	4%	2.1µM*	1%	8.3µM*	-19
CCc1cccc(NC(=O)CCN2C(=O)c3ccccc3Sc3ncccc32)c1	45µM*	/	/	/	?
CCOC(=O)N1CCN(C(=O)C2CCN(Cc3cccc(OCc4ccccc4)c3)CC2)CC1	0%	4.7µM*	-5%	5%	-25
CNc1nc2cnc(Nc3ccc(F)cc3)cc2n1-c1cccc(C(F)(F)F)c1	/	/	/	/	4
O=C(N/N=C/c1c(O)n(Cc2ccccc2)c(=O)c2ccccc12)c1cccnc1	0%	15µM*	-11%	?	-2
COc1ccc2[nH]c3nc(SCc4nnc(-c5ccccc5)o4)nnc3c2c1	1%	i	0%	?	-94*
Cc1ccc(S(=O)(=O)N2CCN(CC(=O)N3CCOCC3)CC2)cc1	1%	-4%	/	?	4
Cc1csc(NC(=O)/C=C/c2ccc(C)o2)n1	20µM*	142%	-15%	209%	37
CCc1ccc(-c2cc(C)no2)cc1S(=O)(=O)NCc1ccc(OC)c(OC)c1	-7%	-6%	/	2%	-11
COc1ccc([N+](=O)[O-])cc1C(=O)Nc1ccc(OCC(=O)N2CCOCC2)cc1	-9%	17%	0%	-10%	8
Cc1csc(SCC(=O)Nc2cccc3nsnc23)n1	?	?	1%	52%	-75*
CCN(c1cccc(C)c1)S(=O)(=O)c1csc(C(N)=O)c1	9%	9%	5%	-11%[0.00184 µM]	-2
Cc1ccc(CN2Cc3cccc4c3[C@@H](CC2=O)[C@H](O)[C@H](O)C4)cc1	-32%	20%	/	20%	16
CCOc1cccc(NC(=O)c2sc3nc(-c4ccc(F)cc4)ccc3c2N)c1	-1%	/	/	/	-12
Cc1ccccc1N=CC=C1OC(C)(C)C(C)(C)O1	-18%	36%	5%	8.3µM*	10
CN(CCCNC(=O)Cn1c(=O)c2cccn2c2ccccc21)Cc1ccccc1	-16%	?	/	-9%	-88*
O=Cc1ccc(OCCN2CCCC2=O)cc1	0%	-21%	9%	6%	9
CC(=O)c1cccc(-c2ccnc3c2CC(C(=O)Nc2cccc(Oc4ccccc4)c2)O3)c1 (stereo not drawn)	/	/	/	/	38
COc1ccc(S(=O)(=O)N2c3ccccc3OCC2C(C)(C)C)cc1 (stereo not drawn)	2%	15µM*	0%	12µM*	-19
Cc1c(C(=O)N2CCC3(CC2)OCCO3)sc2ncnc(N3CCN(c4ccccn4)CC3)c12	4%	12µM*	-1%	?	-35
COc1cccc(NC(=O)CSc2nc3c([nH]c4ccccc43)c(=O)n2-c2cccc(Cl)c2)c1	9%	/	/	/	-74*
COc1cc(C(=S)N2CCOCC2)ccc1OC(=O)c1ccc(Br)cc1	25%	5.2µM*	-5%	13%	-14
CCOC(=O)c1csc(N)c1-c1ccc([N+](=O)[O-])cc1	4%	-17%	?	-22%	-71*
Cc1sc2ncn(CC(=O)N3CCN(c4ccccn4)CC3)c(=O)c2c1S(=O)(=O)N1CCC(C)CC1	-10%	8%	3%	-22%	-16
Cc1ccc(C)c(N(C(=O)CNC(=O)c2ccco2)C(C(=O)NC2CCCCC2)c2ccncc2)c1 (stereo not drawn)	-5%	35%	10%	-20%	-8

Screening results deposited in PubChem BioAssay by National Center for Advancing Translational Sciences (NCATS).
